Screens as filed in PubChem BioAssay.
Hits are enriched below; roughly 2.1% of the tested compounds scored in any of these assays.
Giardia killer: kills Giardia lamblia. activity change, % at 7.66 µM, hits read low. 340,000 compounds, 0.15% hits. Giardia lamblia trophozoite viability; in the data active = activity change below about -80%; inconclusive = between about -30% and that limit;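 also: parasites exposed to compound for two days anaerobically before the ATP read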
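Trophozoites 100 cells/well + cpd; 48 hrs, 37 deg C, anaerobic. ATPLite 1-Step added, 15-30 min RT, luminescence read (ATP-based viability).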
Mito fusion yeast: blocks mitochondrial division or promotes mitochondrial fusion; S. cerevisiae fusion-defective mutant growth rescue, CellTiterGlo 48 h; Potency, µM (doses to about 46.1 µM), actives largely listed as activators; 320,000 compounds, 0.23% hits; AID 485298; also: nearly all actives have a fitted effect of over 45% in size
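Read-out: ATP-based luminescence (CellTiterGlo, 10 min ambient) reporting growth of fusion-defective ts yeast after 48 hours at 37C on glycerol/ethanol YPEG medium in the presence of compound.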
B2AR arrestin: agonists driving beta-arrestin recruitment to human beta2-adrenergic receptor; 330,000 compounds, 0.02% hits; beta-arrestin recruitment to beta2AR, cell-based reporter; P07550; Potency, µM (highest dose often 46.1 µM), hits mostly activators; AID 492947; also: nearly all actives have a fitted effect of over 65% in size
Target sequence (P07550 whole entry, looked up): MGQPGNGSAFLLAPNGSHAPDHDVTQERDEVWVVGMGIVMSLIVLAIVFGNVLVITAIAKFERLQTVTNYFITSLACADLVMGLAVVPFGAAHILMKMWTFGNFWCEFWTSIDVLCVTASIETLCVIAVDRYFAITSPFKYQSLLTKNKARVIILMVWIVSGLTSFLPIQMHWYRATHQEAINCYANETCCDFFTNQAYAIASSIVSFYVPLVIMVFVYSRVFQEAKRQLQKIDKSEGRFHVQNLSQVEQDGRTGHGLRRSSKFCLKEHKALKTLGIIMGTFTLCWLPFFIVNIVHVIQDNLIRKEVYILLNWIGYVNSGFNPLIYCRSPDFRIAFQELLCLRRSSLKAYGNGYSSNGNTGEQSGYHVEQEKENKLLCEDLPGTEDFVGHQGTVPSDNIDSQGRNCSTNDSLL
ClpP mod: qHTS Assay for Activators of ClpP | purified B. subtilis ClpP, FRET peptide cleavage, 20 min | 340,000 compounds, 1.9% hits | Potency, µM (titrated, usually from 57.5 µM) | ATP-dependent Clp protease proteolytic subunit (Bacillus subtilis (strain 168)), P80244; active = well fitted falling curve with a large enough effect; inconclusive = small, poorly fitted or top-dose-only effect; inactive = no such curve, though single readings can be large or run the other way; also: the source files actives as falling curves though it sought activators and does not explain the sign; nearly all actives have a fitted effect of over 65% in size
Target sequence (P80244 whole entry, looked up): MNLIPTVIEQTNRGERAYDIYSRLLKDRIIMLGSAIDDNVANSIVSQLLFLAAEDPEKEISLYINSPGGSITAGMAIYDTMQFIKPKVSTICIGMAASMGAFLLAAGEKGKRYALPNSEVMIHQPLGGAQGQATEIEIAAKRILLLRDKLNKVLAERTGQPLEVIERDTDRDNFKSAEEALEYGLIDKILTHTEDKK
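Buffer: 100 mM Tris/HCl pH8, 100 mM KCl, 0.05% low protease BSA, 2.5% glycerol, 0.01% Tween-20. ClpP 10 microg/mL final; 20 min RT; delta FRET normalized to ADEP and DMSO controls.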
p53 reactivator: restores transcriptional activity of mutant p53; H1299 p53-A138V BP100-luciferase reporter, luminescence, 24 h; 320,000 compounds, 0.063% hits; Potency, µM (doses to about 92.2 µM), actives largely listed as activators; also: nearly all actives have a fitted effect of over 45% in size
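p53-null H1299 cells stably carrying temperature-sensitive p53-A138V and a BP100-luciferase reporter were pinned with compounds (4-point, 1:5 series) and held 24 hrs at 37 deg C. Luminescence was read 10 min after detection reagent.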
uPA surface inh: inhibitors of cell surface uPA generation | cell surface uPA generation assay, qHTS | Potency, µM (titrated, usually from 38.3 µM), most hits filed as inhibitors | 330,000 compounds, 0.31% hits | AID 540303; active = well fitted inhibition curve with a large enough effect; inconclusive = small, poorly fitted or top-dose-only effect; inactive = no such curve, though single readings can be large or run the other way; tested in mouse RAW 264.7 cells; also: nearly all actives have a fitted effect of over 55% in size
Of the large screens only hits and unclear results are named; the others gave an inactive call. Unless noted, calls follow the shape of the dose curve; as a rule, active = well fitted curve in the direction sought with a large enough effect; inconclusive = small, poorly fitted or top-dose-only effect, or another doubt; inactive = no such curve, though single readings can be large; an effect the other way counts as inactive or inconclusive.

COc1ccc(NC(=O)Cn2c(=O)oc3cc(S(=O)(=O)NCc4ccccc4)ccc32)c(OC)c1	none (no result: Giardia killer, Mito fusion yeast, B2AR arrestin, p53 reactivator, uPA surface inh)
CCOC(=O)c1[nH]c2cc3c(cc2c1NC(=O)CN1CCCC1)OCO3	none
CC(C)Cc1cc(C(=O)N2N=C(C(F)F)CC2(O)C(F)F)c2ccccc2n1 (centres undefined)	none
COC(=O)[C@]12CCCCC=C1N(Cc1ccc3c(c1)OCO3)C(=O)[C@H](CC(=O)N1CCSCC1)C2	none (no result: Giardia killer, Mito fusion yeast, B2AR arrestin, p53 reactivator, uPA surface inh)
CCC(c1nnnn1Cc1ccccc1)N(Cc1ccco1)Cc1cc2cc(OC)ccc2[nH]c1=O (centres undefined)	none
Cc1nn2c(C(F)(F)F)cc(-c3ccc(OC(C)C)cc3)nc2c1C#N	ClpP mod 5µM (no result: Giardia killer, Mito fusion yeast, B2AR arrestin, p53 reactivator, uPA surface inh)
C=CCOC(=O)C1=C(C)NC(C)=C(C(=O)OCC=C)C1c1ccc(O)cc1	ClpP mod 22µM
CCOc1ccccc1NS(=O)(=O)c1c(C)nc2sccn2c1=O	none (no result: Giardia killer, Mito fusion yeast, B2AR arrestin, p53 reactivator, uPA surface inh)
O=C(O)CCc1nn2c3ccccc3n(CC(=O)c3ccccc3)c2nc1=O	ClpP mod 31.6µM (no result: uPA surface inh)
CC(=O)N1CCCc2cc(S(=O)(=O)NC(C(=O)NC3CCCCC3)C(C)C)ccc21 (centres undefined)	ClpP mod 15.8µM (no result: Mito fusion yeast)
O=C(c1noc2c1CCCCC2)N1CCN(c2cccc(C(F)(F)F)c2)CC1	none (no result: Giardia killer, Mito fusion yeast, B2AR arrestin, p53 reactivator, uPA surface inh)
COc1cc(C(=O)Nc2cc3c(cc2N2CCCCC2)n(C)c(=O)n3C)cc(OC)c1OC	Mito fusion yeast 12.6µM
CC(C)(C)S(=O)(=O)c1ccc2nc3c(n2c1)CCCC3	ClpP mod 28µM
CCCCc1nc(N2CCOCC2)c(C#N)c2c1CCCC2	ClpP mod 25µM, p53 reactivator inconclusive
Cc1ccc2cc(CN(c3ccccc3)S(=O)(=O)c3ccccc3)c(=O)[nH]c2c1	none (no result: ClpP mod)
COC(=O)c1ccccc1NC(=O)C1CCCCC1C(=O)O (centres undefined)	ClpP mod 28.2µM (no result: uPA surface inh)
CC(C)(C)c1ccc(C(=O)N2CC(=O)Nc3ccc(F)cc3C2c2ccc(F)cc2)cc1 (centres undefined)	none (no result: Giardia killer, Mito fusion yeast, B2AR arrestin, p53 reactivator, uPA surface inh)
Cc1ccc(C)c(N2CCN(C3(c4ccccc4)C(=O)c4ccccc4C3=O)CC2)c1	none (no result: Giardia killer, Mito fusion yeast, B2AR arrestin, p53 reactivator, uPA surface inh)
CC(N)c1csc(Nc2ccc(C(=O)NCCCO)cn2)n1 (centres undefined)	none (no result: Giardia killer, Mito fusion yeast, B2AR arrestin, p53 reactivator, uPA surface inh)
CCCCn1c(N)c(N(CCOC)C(=O)CCCc2nc3ccccc3s2)c(=O)[nH]c1=O	ClpP mod 35µM
O=C(CSc1nnc2ccc(-c3ccccn3)nn12)Nc1ccccc1	none
Cc1ccc(NC(N)=S)cc1C	ClpP mod 28µM
N#CC1=C(N)N(c2ccccc2)C(c2ccccc2)C1(C#N)C#N (centres undefined)	ClpP mod 10µM
CCCn1cc2c(c1-c1ccc(C)cc1)c(=O)n(C)c(=O)n2C	none (no result: ClpP mod)
O=S(=O)(NCCc1cn2ccccc2n1)c1ccc(-c2ccccc2)cc1	none
CCn1cc(C(=O)NCc2cccc(F)c2)c(=O)c2cc(F)c(N3CCN(C(=O)c4ccco4)CC3)cc21	ClpP mod 25µM
COc1cc2c(cc1OC)-c1cc(NCc3ccccn3)nc(=O)n1CC2	ClpP mod 28.2µM
COc1ccc(C(=O)c2c(C(F)(F)F)oc3c2C(=O)c2ccccc2C3=O)cc1	ClpP mod 3.2µM
CC1=C(C(=O)OC(C)C)C(c2cccnc2)C2=C(CC(C)(C)CC2=O)N1 (centres undefined)	ClpP mod 28µM
CCOC(=O)CSc1nc2cc(OC)ccc2cc1C#N	ClpP mod 32µM, p53 reactivator inconclusive
NS(=O)(=O)c1ccc(CCNC(=O)c2cc(-c3ccc(Br)cc3)nc3ccccc23)cc1	none
COc1cc(C(=O)NCCOc2cc(C)cc(C)c2)cc(OC)c1OC	uPA surface inh 2.51µM
CCCc1cc(=O)oc2cc(C)c3c(C)coc3c12	ClpP mod inconclusive
O=C1c2cccc3cccc(c23)C(=O)N1CC1CCN(S(=O)(=O)c2ccc(F)cc2)CC1	Giardia killer inconclusive, ClpP mod 13µM
Cc1nc(SCC(=O)Nc2c(C)n(C)n(-c3ccccc3)c2=O)c(C#N)c(C)c1C	none
